# Reference: PubChem BioAssay
# Inconclusive results are not listed. Activity calls are given as the source filed them. Unless noted, the rule behind the calls is not given here.
# How the values were obtained:
# [1] = modulation of C. elegans fzo-1 (AID 1259413);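 note: fzo-1 mutant C. elegans worms in liquid wells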; conditions: C. elegans fzo-1 modulator screen, mean read-out; stronger effect = higher value
# [2] = EMT-state selective cytotoxicity in co-culture – imaging, PC-3E GFP, TEM4-18 mCherry, primary screen (AID 1345086;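 active = compounds killing one labelled cell type while sparing the other, by normalised counts and ratio limits, not self-fluorescent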;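 for all read-outs here: cells exposed to compound for 72 h before imaging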;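 for red/green cell ratio (normalised): normalised mesenchymal count divided by normalised epithelial count so high means epithelial killing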); conditions: PC-3E GFP / TEM4-18 mCherry co-culture, imaging cell counts, at 1 µM; for red/green cell ratio (normalised): actives lie on both sides, counts scaled to control wells, 1 = unselective
# [3] = test system: Aerobactin synthetase IucA (Klebsiella pneumoniae); test: inhibition of K. pneumoniae IucA enzyme – biochemical, Tocris library, absorbance (AID 1345561); conditions: purified IucA enzyme assay, absorbance (OD) read-out; stronger effect = lower value;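 tested at 8 µM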;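 note: 100% = enzyme without compound and 0% = no enzyme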
# [4] = viability loss in pontine glioma line – cell-based, JHH-DIPG-1, MIPE4.0, CellTiter-Glo, qHTS, dose response (AID 1347062; cut-off not given, nearly all actives have AC50 up to about 27 µM;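 for AC50: cells exposed to compound for two days before readout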); conditions: JHH-DIPG-1 viability, CellTiter-Glo ATP luminescence
# [5] = viability loss in pontine glioma line – cell-based, SU-DIPG-IV, MIPE4.0, CellTiter-Glo, qHTS, dose response (AID 1347063; cut-off not given, nearly all actives have AC50 up to about 30 µM;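 note: compound exposure lasted 48 hours before the viability readout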); conditions: CellTiter-Glo ATP luminescence
# [6] = viability loss in pontine glioma line – cell-based, SU-DIPG-XIII, MIPE4.0, CellTiter-Glo, qHTS, dose response (AID 1347061; cut-off not given, nearly all actives have AC50 up to about 37 µM;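 note: cells exposed to compound for 48 hours before readout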); conditions: CellTiter-Glo ATP luminescence
# [7] = viability loss in pontine glioma line – cell-based, SU-DIPG-XVII, MIPE5.0, CellTiter-Glo, qHTS, dose response (AID 1347060; cut-off not given, nearly all actives have AC50 up to about 26 µM;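 for AC50: cells exposed to compound for 48 hours before viability readout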); conditions: CellTiter-Glo ATP luminescence
# [8] = viability loss in pontine glioma line – cell-based, SU-DIPG-XIII, MIPE5.0, CellTiter-Glo, qHTS, dose response (AID 1347064; cut-off not given, nearly all actives have AC50 up to about 23 µM); conditions: CellTiter-Glo ATP luminescence
# [9] = measured here: epithelial PC-3E GFP cell survival
# [10] = measured here: mesenchymal TEM4-18 mCherry cell survival
Compound,mean signal [1],red/green cell ratio (normalised) [2],"normalised cell number [2, 9]","normalised cell number [2, 10]",remaining activity [3],outcome [4],outcome [5],outcome [6],outcome [7],outcome [8],AC50 [7],AC50 [4],AC50 [5]
COCCCC/C(=N\OCCN)c1ccc(C(F)(F)F)cc1,245 (inactive),0.92 (inactive),1.1,1.01,125% (inactive),inactive,inactive,,,,,,
COc1cc2nc(N3CCN(C(=O)C4CCCO4)CC3)nc(N)c2cc1OC (stereo not given),236 (inactive),0.95 (inactive),0.99,0.94,115% (inactive),inactive,inactive,inactive,,,,,
NS(=O)(=O)c1cc(C(=O)O)c(NCc2ccco2)cc1Cl,263 (inactive),1.08 (inactive),1.05,1.14,,,,inactive,,,,,
Nc1nnc(-c2cccc(Cl)c2Cl)c(N)n1,281 (inactive),0.86 (inactive),1.05,0.91,,,,inactive,inactive,inactive,,,
Cc1cnc(NC(=O)C2=C(O)c3ccccc3S(=O)(=O)N2C)s1,257 (inactive),0.91 (inactive),1.16,1.05,,inactive,inactive,,inactive,inactive,,,
COc1ccccc1N1CCN(CC(O)COc2cccc3ccccc23)CC1 (stereo not given),202 (inactive),0.7 (inactive),1.13,0.8,100% (inactive),inactive,,inactive,,,,,
CCOc1cc(CC(=O)N[C@@H](CC(C)C)c2ccccc2N2CCCCC2)ccc1C(=O)O,247 (inactive),0.96 (inactive),1.2,1.16,120% (inactive),inactive,inactive,,inactive,,,,
CC(C)NCC(O)COc1ccc(COCCOC(C)C)cc1 (stereo not given),229 (inactive),0.9 (inactive),1.05,0.94,120% (inactive),inactive,inactive,inactive,,,,,
CC[C@@]1(O)C(=O)OCc2c1cc1n(c2=O)Cc2cc3c(CN(C)C)c(O)ccc3nc2-1,251 (inactive),1.81 (inactive),0.19,0.34,,,,,,,0.0525 µM (active),8.33 µM (active),0.332 µM (active)
Oc1ccc(C2CNCCc3c2cc(O)c(O)c3Cl)cc1 (stereo not given),286 (inactive),1.06 (inactive),1.1,1.17,110% (inactive),inactive,,inactive,inactive,inactive,,,
Nc1nc2c(ncn2COC(CO)CO)c(=O)[nH]1,268 (inactive),1.03 (inactive),1.04,1.07,,,,,inactive,,,16.6 µM (active),20.9 µM (active)
CCc1c2c(nc3ccc(OC(=O)N4CCC(N5CCCCC5)CC4)cc13)-c1cc3c(c(=O)n1C2)COC(=O)[C@]3(O)CC,270 (inactive),1.07 (inactive),0.32,0.34,108% (inactive),,,,,,0.263 µM (active),,4.69 µM (active)
CCOC(=O)c1ncn2c1CN(C)C(=O)c1cc(F)ccc1-2,276 (inactive),0.89 (inactive),0.95,0.84,110% (inactive),,inactive,inactive,inactive,,,,
N#Cc1ccc(C(c2ccc(C#N)cc2)n2cncn2)cc1,236 (inactive),1.05 (inactive),1.21,1.28,,inactive,,,inactive,inactive,,,
CN1CCC(=C2c3ccccc3CC(=O)c3sccc32)CC1,231 (inactive),0.94 (inactive),1.17,1.1,118% (inactive),inactive,,,inactive,,,,
O=C(O)CCNC(=O)c1ccc(N=Nc2ccc(O)c(C(=O)O)c2)cc1,240 (inactive),1.02 (inactive),1.19,1.21,,inactive,,inactive,inactive,inactive,,,
CCCN[C@H]1CCc2nc(N)sc2C1,239 (inactive),0.69 (inactive),1.3,0.89,,inactive,,inactive,inactive,inactive,,,
COc1ccc(CC2c3cc(OC)c(OC)cc3CC[N+]2(C)CCC(=O)OCCCCCOC(=O)CC[N+]2(C)CCc3cc(OC)c(OC)cc3C2Cc2ccc(OC)c(OC)c2)cc1OC (stereo not given),250 (inactive),0.8 (inactive),1.18,0.94,,inactive,inactive,inactive,inactive,,,,
O=C(O)/C=C/c1ccc(Cn2ccnc2)cc1,275 (inactive),1.06 (inactive),1,1.05,107% (inactive),inactive,inactive,inactive,inactive,inactive,,,
COc1ccc(C2CNC(=O)C2)cc1OC1CCCC1 (stereo not given),251 (inactive),0.93 (inactive),1.05,0.97,98.4% (inactive),inactive,inactive,,inactive,inactive,,,
CC(C)(C#N)c1cc(Cn2cncn2)cc(C(C)(C)C#N)c1,266 (inactive),1.37 (inactive),0.74,1.02,,inactive,,inactive,inactive,,,,
